For assay [1], the system named is Zika virus NS2B-NS3 protease (linked construct). Briefly: Primary screen NINDS Rhodamine qHTS for Zika virus inhibitors (AID 1347160). Also: % is scaled to controls: 0 for no effect and ±100 for the full control effect; nearly all actives have a fitted effect of over 55% in size. The method, boiled down: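 Purified linked NS2B-NS3 protease (NS2B hydrophilic domain joined to NS3 protease by flexible linker), 25 nM in 10 mM Tris-HCl pH 8.0, 0.01% Tween 20. Compounds titrated, 15 min preincubation at room temperature; 1.5 microM Rhodamine110 substrate, FITC fluorescence change over 15 min.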

In assay [2] the target is Calcium and integrin-binding protein 1 (Homo sapiens) (UniProt Q99828). Briefly: Primary qHTS for Identification of Calcium Integrin Binding Protein 1 (CIB1) Competitor (AID 1508620). Also: top concentration of the series differs between compounds; % is scaled to controls: 0 for no effect and ±100 for the full control effect. The method, boiled down: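 Fluorescence polarization competition: GST-tagged CIB1 (1 uM final) preincubated with compound 15 min at room temperature, then FITC-labelled alphaIIb peptide (100 nM final) added. After 15 min at room temperature, polarization read at Ex 480/Em 540.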

The target in assay [3] is Glutathione peroxidase 1 (Homo sapiens) (UniProt P07203). Nature of the assay: Primary qHTS Assay for Inhibitors of Recombinant Selenoprotein Glutathione Peroxidase 1 (GPX1) (AID 1845191). Also: nearly all actives have a fitted effect of over 65% in size. The method, boiled down: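 GR-coupled assay: compounds preincubated 30 min at room temperature with GPX1, then reaction started with CHP; final 10 nM GPX1, 1 mM GSH, 0.5 mM CHP, 0.5 mM NADPH, 100 nM GR, 0.01% BSA, pH 7.5 Tris buffer. NADPH fluorescence (340/450 nm) read at 0 and 15 min.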

Assay [4] addresses Phospholipid hydroperoxide glutathione peroxidase GPX4 (Homo sapiens) (UniProt P36969). Nature of the assay: Primary qHTS Assay for Inhibitors of Recombinant Selenoprotein Glutathione Peroxidase 4 (GPX4) (AID 1845192). Also: % is scaled to controls: 0 for no effect and ±100 for the full control effect; nearly all actives have a fitted effect of over 65% in size. The method, boiled down: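 GR-coupled assay: recombinant GPX4 preincubated 30 min with compound at room temperature; final 200 nM GPX4, 1 mM GSH, 0.5 mM cumene hydroperoxide, 0.5 mM NADPH, 100 nM GR, 0.01% BSA, pH 7.5 Tris. NADPH fluorescence (340/450 nm) read at 0 and 15 min.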

For assay [5], the target named is Luciferin 4-monooxygenase (Photinus pyralis) (UniProt P08659). Briefly: Primary firefly luciferase (FLuc) qHTS assay for identification of artifact compounds. (AID 1845220). Also: nearly all actives have a fitted effect of over 60% in size. The settings on record: outcome: dose series up to 54.1 µM unless noted. In short, it runs like this: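 Enzymatic FLuc inhibition assay: compounds pre-exposed to luciferin/ATP (10 uM each) for 15 min, then purified P. pyralis enzyme at 10 nM added. Read-out: luminescence at 5 min.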

Assay [6] in a line: Primary fluorescence-based thiol-reactive (MSTI) qHTS assay for identification of artifact compounds. (AID 1845221).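 Also: thiol-reactive compounds lower the probe fluorescence signal; nearly all actives have a fitted effect of over 65% in size.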 In short, it runs like this: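 Thiol-reactive compounds detected by quenching of 4 uM MSTI fluorescence (525/598 nm) after 1 h room-temperature dark incubation in PBS pH 7.4, 2% DMSO. qHTS titration; percent inhibition Hill-fitted against Acetyl-MSTI/MSTI controls.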

For assay [7], the system named is Nanoluciferase (engineered Oplophorus gracilirostris luciferase). Briefly: Primary Nanoluciferase (NLuc) qHTS assay for identification of artifact compounds. (AID 1845222).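 Also: NLuc secreted into diluted conditioned medium of S16 cells; 0% = DMSO and -100% = no enzyme.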 The method, boiled down: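 S16 cell supernatant NLuc, 1:55; cpds qHTS; 15 min RT dark; Nano-Glo substrate 1:100, 5 min; luminescence; Hill fit of % inhibition.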
Assay [8] is described as follows: Primary redox qHTS assay for identification of artifact compounds. (AID 1845223).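 Also: 0% = DMSO and 100% = reference compound.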 In short, it runs like this: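 Amplex Red (25 uM) and HRP (250 mU/mL) in HBSS, with compounds for 15 min, then 250 uM DTT for 30 min, room temperature, dark. Fluorescence 525/598 nm read; normalized to DMSO and 10 uM DA3003; Hill fit.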
The test system of another assay is HaCat. Briefly: Cytotoxic Profiling of Annotated Libraries Using Quantitative High-Throughput Screening (AID 1296008). Also: nearly all actives have a fitted effect of over 60% in size. As to max response: % is scaled to controls: 0 for no effect and ±100 for the full control effect. The conditions noted are these: Five cell lines viability, CellTiter-Glo ATP luminescence, 48-72 h; max response: active compounds read low. In short, it runs like this: (§1)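 Cells exposed to compounds for 48 or 72 hr at 37 degrees Celsius. Viability read as ATP-coupled luminescence with CellTiter-Glo after 10 min at room temperature.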

A further assay deals with CAOV3. Nature of the assay: Primary qHTS to identify gynecologic anti-cancer compounds using libraries of approved drugs and bioactive compounds (AID 1345084). Also: nearly all actives have a fitted effect of over 55% in size. Also: potency is read from the fitted curve at half-maximal effect. The conditions noted are these: Gynecologic cancer cell panel viability, ATPlite luminescence, 48 h; series mostly up to 57.5 µM. In short, it runs like this: (§2)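 Five-point cytotoxicity, 48 h drug exposure at 37 C, 5% CO2, on cells seeded 16 h beforehand. ATP content read by ATPlite luminescence.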

Another assay deals with CASKI. The assay is described as above. The settings on record: Gynecologic cancer cell panel viability, ATPlite luminescence, 48 h; series mostly up to 57.5 µM. The method, boiled down: as §2
Another assay has as its system OV90. The description is as above. The settings on record: Gynecologic cancer cell panel viability, ATPlite luminescence, 48 h; series mostly up to 57.5 µM. The method, boiled down: as §2
Another assay relates to C33A. The description is as above. The settings on record: Gynecologic cancer cell panel viability, ATPlite luminescence, 48 h; series mostly up to 57.5 µM. In short, it runs like this:
as §2

The next assay has as its system NIH3T3. Briefly: Cytotoxic Profiling of Annotated Libraries Using Quantitative High-Throughput Screening (AID 1296008). Also: nearly all actives have a fitted effect of over 60% in size. As to max response: % is scaled to controls: 0 for no effect and ±100 for the full control effect. The conditions noted are these: Five cell lines viability, CellTiter-Glo ATP luminescence, 48-72 h; max response: active compounds read low. In short, it runs like this:
as §1

In the next assay the test system is Es-2. Nature of the assay: Primary qHTS to identify gynecologic anti-cancer compounds using libraries of approved drugs and bioactive compounds (AID 1345084). Also: nearly all actives have a fitted effect of over 55% in size. Also: potency is read from the fitted curve at half-maximal effect. The conditions noted are these: Gynecologic cancer cell panel viability, ATPlite luminescence, 48 h; series mostly up to 57.5 µM. The method, boiled down: as §2
In a further assay the test system is Hek293T. Described as above. The conditions noted are these: Gynecologic cancer cell panel viability, ATPlite luminescence, 48 h, control line for the selectivity index; series mostly up to 57.5 µM. The method, boiled down: as §2
The next assay relates to JEG-3. The description is as above. The conditions noted are these: Gynecologic cancer cell panel viability, ATPlite luminescence, 48 h; series mostly up to 57.5 µM. The method, boiled down: as §2
Another assay concerns PA-1. Described as above. The conditions noted are these: Gynecologic cancer cell panel viability, ATPlite luminescence, 48 h; series mostly up to 57.5 µM. The method, boiled down:
as §2

A further assay relates to Tov-21-G. The assay is described as above. The conditions noted are these: Gynecologic cancer cell panel viability, ATPlite luminescence, 48 h; series mostly up to 57.5 µM. The method, boiled down: as §2
For the next assay, the system named is Tov112D. Described as above. The conditions noted are these: Gynecologic cancer cell panel viability, ATPlite luminescence, 48 h; series mostly up to 57.5 µM. In short, it runs like this:
as §2

Unmarked numbers belong to inactive results. Records with an inconclusive call do not appear. Activity calls are given as the source filed them. Calls follow the shape of the dose curve; as a rule, active = well fitted curve in the direction sought with a large enough effect; inconclusive = small, poorly fitted or top-dose-only effect, or another doubt; inactive = no such curve, though single readings can be large; an effect the other way counts as inactive or inconclusive. Where a SMILES comes first, the peptide text is derived from it. [ ]: non-standard residue; d: D form. ξ: configuration not given here. ξLac(3-iPr) = CC(C)CC(O)C(=O)O; NMeV = CN[CH](C(=O)O)C(C)C; NMeA = CN[CH](C)C(=O)O; βAla = NCCC(=O)O

Sequence of Phospholipid hydroperoxide glutathione peroxidase GPX4 (Homo sapiens) (P36969 whole entry, looked up): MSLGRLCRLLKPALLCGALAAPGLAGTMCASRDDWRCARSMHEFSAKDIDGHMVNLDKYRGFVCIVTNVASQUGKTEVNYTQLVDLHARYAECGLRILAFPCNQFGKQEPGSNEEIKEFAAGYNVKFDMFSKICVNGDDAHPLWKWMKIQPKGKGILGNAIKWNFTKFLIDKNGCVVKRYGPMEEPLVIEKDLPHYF
Sequence of Calcium and integrin-binding protein 1 (Homo sapiens) (Q99828 whole entry, looked up): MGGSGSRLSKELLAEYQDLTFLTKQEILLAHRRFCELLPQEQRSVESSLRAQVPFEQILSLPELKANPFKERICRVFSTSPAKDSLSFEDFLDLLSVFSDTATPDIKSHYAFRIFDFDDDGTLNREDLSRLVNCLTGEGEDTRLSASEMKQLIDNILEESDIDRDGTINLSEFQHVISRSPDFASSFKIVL
Sequence of Glutathione peroxidase 1 (Homo sapiens) (P07203 whole entry, looked up): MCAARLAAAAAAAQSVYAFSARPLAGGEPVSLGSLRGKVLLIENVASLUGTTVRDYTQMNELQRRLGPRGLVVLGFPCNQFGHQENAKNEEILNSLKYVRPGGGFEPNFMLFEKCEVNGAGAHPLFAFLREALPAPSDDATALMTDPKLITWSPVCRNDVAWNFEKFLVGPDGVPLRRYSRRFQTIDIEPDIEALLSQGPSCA

Consider `CCOC(=O)c1ccnc2cc(C(OCCN3CCCCC3)c3ccccc3Cl)sc12` (configuration not stated), for which the Potency entry in assay [1], in assay [2], in [3], in assay [4], in assay [6] and in assay [7] was “inactive” throughout. The Potency entry (in [8]; with CAOV3) was “inactive” in each case. Also, the outcome (in assay [5]; in the assay with HaCat) was inactive.
As to `Cc1cccc(NC(=O)c2ccc(C(F)(F)F)cc2C(=O)O)n1`, the Potency entry (in [1]; in assay [2]; in assay [3]; in assay [4]; in assay [6]; with CASKI) was “inactive” in each case. For the same molecule, in the assay on OV90, the Potency result is “inactive”. Moreover, the outcome (in [5]; in the assay with HaCat) was inactive.
For the molecule `COC[C@]12CN(C)C3C4[C@H](OC)[C@H]1C3(C(OC)C[C@H]2O)[C@H]1C[C@@]2(O)[C@H](OC(=O)c3ccccc3)[C@@H]1[C@]4(O)[C@@H](O)[C@@H]2OC` (some centres not stated), the Potency entry in assay [1], in [2], in assay [4], in assay [6], in assay [7] and in assay [8] was “inactive” in each case. Further, in the assay with CAOV3, the Potency result was “inactive”. In assay [5], the molecule was called inactive. For the same molecule, the max response with HaCat is -14.8%.
On to `CCC(C)C1NC(=O)C2CCCN2C(=O)C(CC(C)C)OC(=O)CCNC(=O)C(C)N(C)C(=O)C(C(C)C)N(C)C1=O` (configuration not stated) (cyclo([ξLac(3-iPr)]PI[NMeV][NMeA][βAla]); configuration not given here), for which the Potency entry (in assay [1]; in assay [2]; in assay [3]; in assay [4]; in [6]; with C33A) was “inactive” in each case. Further, the Potency entry in the assay with CASKI is “inactive”. For the same molecule, in [5], the result was inactive. For the same molecule, in the assay with HaCat, the max response is -9.99%. Further, the Potency in the assay on OV90 is 3.98 µM (active).
For `CCOC(=O)C1(CCc2ccccc2)CCN(Cc2ccc(NC(C)=O)cc2)CC1`, the Potency entry in [1], in assay [2], in [3], in assay [4], in assay [6] and in [7] was “inactive” each time. Besides, the Potency result (in assay [8]; with C33A; with CAOV3; in the assay with CASKI; in the assay with Es-2; in the assay with Hek293T) was “inactive” throughout. For the same molecule, the Potency result in the assay with JEG-3, in the assay with OV90, with PA-1, in the assay with Tov-21-G and in the assay with Tov112D was “inactive” throughout. Besides, the outcome in [5] was inactive. In addition, the figures for the max response with HaCat and in the assay on NIH3T3 were 1.98% and -0.351%, respectively.
As to `CCCCCn1cc(C(=O)C2C(C)(C)C2(C)C)c2ccccc21`, the Potency result in assay [1], in assay [2], in [3], in assay [4], in assay [7] and in [8] was “inactive” each time. Also, the Potency entry with C33A, in the assay on CAOV3, with CASKI, in the assay with Es-2, in the assay with Hek293T and in the assay on JEG-3 was “inactive” in each case. Also, the Potency entry in the assay with OV90, with PA-1, in the assay on Tov-21-G and in the assay on Tov112D was “inactive” throughout. Further, the outcome (in assay [5]; in the assay on HaCat) was inactive. Moreover, the max response with NIH3T3 was -0.489%.
